PubChem BioAssay (NCATS)
Where “and” joins values, the source holds several entries; their conditions need not be identical. Equal values may be shown once. Results filed as inconclusive are left out. Calls of active or inactive are those of the source. Unless noted, the call rests on the fitted dose curve; in most records, active means well fitted curve in the direction sought with a large enough effect; inconclusive means small, poorly fitted or top-dose-only effect, or another doubt; inactive means no such curve, though single readings can be large; an effect the other way counts as inactive or inconclusive.

Experiments:
[1] = AP1 Signaling Pathway (AID 357; active means well fitted curve in either direction with a large enough effect, not every such curve was filed as active;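 further: ME-180 reporter cells stimulated with EGF at its EC50 level; on the % scale 0 is the no-effect control and ±100 the full control effect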); conditions: ME-180 AP-1-bla reporter, EGF-induced, beta-lactamase ratio, 5 h
Summary of the method: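 AP-1-bla ME-180 cells, Opti-MEM + 0.5% dialyzed FBS, plated overnight 37 °C. Cpd titration + EC50 EGF, 5 h 37 °C. CCF4 2.5 h RT; ex 405, em 460/530 ratio → %activity, AC50.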

[2] = NFAT Signaling Pathway (AID 444; active means well fitted curve in either direction with a large enough effect, not every such curve was filed as active;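 further: carbachol stimulus at about its EC50 of 1 µM final; on the % scale 0 is the no-effect control and ±100 the full control effect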); conditions: Jurkat NFAT-bla M1, carbachol, beta-lactamase ratio, 5 h
Summary of the method: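 Jurkat cells with NFAT-driven β-lactamase reporter and co-expressed M1 receptor, stimulated with carbachol (final 1 uM, ~EC50), compound titration, 5 h at 37 °C. CCF4 loaded 1 h at RT; 460/530 nm ratio gave %activity and AC50.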

[3] = Stat Signaling Pathway (AID 446; active means well fitted curve in either direction with a large enough effect, not every such curve was filed as active;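 further: ME-180 cervical cancer cells given 40 pM IL-6 alongside compound; SIE-controlled beta-lactamase reporter measured as 460/530 nm FRET emission ratio; on the % scale 0 is the no-effect control and ±100 the full control effect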); conditions: ME-180 (cervical carcinoma) SIE beta-lactamase reporter, IL-6 stimulated, 5 h
Summary of the method: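 Emission at 460 and 530 nm (excitation 405 nm) reports SIE-controlled beta-lactamase in ME-180 cells. Cells received compound with 40 pM IL-6 for 5 hrs at 37 C; data scaled between 300 pM IL-6 and 125 nM JAK-inhibitor controls.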

[4] = target: Glucocorticoid receptor (Homo sapiens) (UniProt P04150); assay: GR-GFP Redistribution (AID 450;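 active means compounds whose dose series gives a full or clear partial fitted curve of increased nuclear translocation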; further: potency means the concentration at half of the fitted maximal effect); conditions: U2OS GR-GFP nuclear translocation, laser cytometry, 2 h
Chain of Glucocorticoid receptor (Homo sapiens) (P04150 whole entry, looked up, the tested form may be a part): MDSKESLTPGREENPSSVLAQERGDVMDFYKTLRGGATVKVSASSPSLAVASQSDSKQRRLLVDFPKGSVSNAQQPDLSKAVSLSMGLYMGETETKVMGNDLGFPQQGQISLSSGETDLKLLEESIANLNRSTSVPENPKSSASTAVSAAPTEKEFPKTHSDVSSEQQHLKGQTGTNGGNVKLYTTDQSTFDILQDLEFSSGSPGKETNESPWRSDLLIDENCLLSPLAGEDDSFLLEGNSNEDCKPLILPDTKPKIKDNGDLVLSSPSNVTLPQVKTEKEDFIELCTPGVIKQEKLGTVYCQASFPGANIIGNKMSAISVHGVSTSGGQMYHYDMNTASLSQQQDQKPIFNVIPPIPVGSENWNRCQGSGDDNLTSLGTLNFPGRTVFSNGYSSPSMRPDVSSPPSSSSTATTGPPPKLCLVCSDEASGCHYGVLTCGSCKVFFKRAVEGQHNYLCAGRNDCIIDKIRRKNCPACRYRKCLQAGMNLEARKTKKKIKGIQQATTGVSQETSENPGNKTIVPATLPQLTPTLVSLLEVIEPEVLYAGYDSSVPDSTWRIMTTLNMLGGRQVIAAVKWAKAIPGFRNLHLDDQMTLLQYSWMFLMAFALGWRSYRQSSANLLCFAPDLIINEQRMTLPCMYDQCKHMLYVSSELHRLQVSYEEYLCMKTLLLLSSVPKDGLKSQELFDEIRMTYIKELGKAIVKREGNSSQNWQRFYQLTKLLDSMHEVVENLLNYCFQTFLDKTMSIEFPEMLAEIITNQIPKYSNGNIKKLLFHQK

[5] = target: Mitogen-activated protein kinase 10 (Mus musculus) (UniProt Q61831); assay: JNK3 AlphaScreen Assay (AID 530; active means well fitted curve in either direction with a large enough effect, not every such curve was filed as active;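 further: kinase came from lysate of stimulated human HepG2 cells; signal reports phosphorylation of biotinylated GST-cJun 1-79 at Ser73 with 10 µM ATP; on the % scale 0 is the no-effect control and ±100 the full control effect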)
Summary of the method: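 HepG2 lysate (IL-1b/TNFa pre-activated) + biotin-GST-cJun 1-79 + anti-pSer73 cJun; cpd titration, 15 min RT; ATP 10 uM start; Tris pH 7.6, MgCl2, DTT, vanadate; beads in EDTA buffer; AlphaScreen.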

[6] = target: 3',5'-cyclic-AMP phosphodiesterase 4B (Homo sapiens) (UniProt Q07343); assay: qHTS Assay for Inhibitors of PDE-IV (AID 607; active means well fitted activation curve with a large enough effect in the main read-out, with a control signal flat, not every such curve was filed as active; further: % of control where 0% means no effect)
Chain of 3',5'-cyclic-AMP phosphodiesterase 4B (Homo sapiens) (Q07343 whole entry, looked up): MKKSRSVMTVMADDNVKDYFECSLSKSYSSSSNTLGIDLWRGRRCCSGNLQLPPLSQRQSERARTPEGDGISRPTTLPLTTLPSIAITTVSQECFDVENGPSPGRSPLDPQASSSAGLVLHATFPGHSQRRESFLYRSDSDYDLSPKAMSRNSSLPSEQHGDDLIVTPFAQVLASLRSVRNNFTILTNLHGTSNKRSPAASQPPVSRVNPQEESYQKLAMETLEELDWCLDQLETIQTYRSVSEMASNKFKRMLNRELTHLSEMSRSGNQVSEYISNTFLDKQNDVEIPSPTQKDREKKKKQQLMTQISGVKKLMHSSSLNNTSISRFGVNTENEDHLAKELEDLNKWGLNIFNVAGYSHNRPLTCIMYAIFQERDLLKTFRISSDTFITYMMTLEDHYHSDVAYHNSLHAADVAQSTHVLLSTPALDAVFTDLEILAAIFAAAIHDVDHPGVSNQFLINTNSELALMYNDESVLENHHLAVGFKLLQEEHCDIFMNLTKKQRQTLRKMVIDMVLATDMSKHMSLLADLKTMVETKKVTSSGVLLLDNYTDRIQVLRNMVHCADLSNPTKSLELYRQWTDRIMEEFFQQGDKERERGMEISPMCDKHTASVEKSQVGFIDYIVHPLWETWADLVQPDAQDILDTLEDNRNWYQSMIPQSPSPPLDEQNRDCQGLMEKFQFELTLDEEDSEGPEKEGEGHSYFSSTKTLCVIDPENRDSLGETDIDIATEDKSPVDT
Summary of the method: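 The readout is membrane depolarisation from a cAMP-sensing CNG channel, detected with a potential dye at ex 535/em 590. Cells were HEK293-derived (endogenous PDE-IV) at 1000 cells/well, titrated up to 22.9 uM final.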

[7] = target: Ubiquitin carboxyl-terminal hydrolase 1 (Homo sapiens) (UniProt O94782); assay: Inhibitors of USP1/UAF1: Pilot qHTS (AID 504865);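 further: rhodamine fluorescence freed from ubiquitin-rhodamine substrate followed over time; top concentration of the series differs between compounds; on the % scale 0 is the no-effect control and ±100 the full control effect; nearly all actives have a fitted effect of over 35% in size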
Chain of Ubiquitin carboxyl-terminal hydrolase 1 (Homo sapiens) (O94782 whole entry, looked up): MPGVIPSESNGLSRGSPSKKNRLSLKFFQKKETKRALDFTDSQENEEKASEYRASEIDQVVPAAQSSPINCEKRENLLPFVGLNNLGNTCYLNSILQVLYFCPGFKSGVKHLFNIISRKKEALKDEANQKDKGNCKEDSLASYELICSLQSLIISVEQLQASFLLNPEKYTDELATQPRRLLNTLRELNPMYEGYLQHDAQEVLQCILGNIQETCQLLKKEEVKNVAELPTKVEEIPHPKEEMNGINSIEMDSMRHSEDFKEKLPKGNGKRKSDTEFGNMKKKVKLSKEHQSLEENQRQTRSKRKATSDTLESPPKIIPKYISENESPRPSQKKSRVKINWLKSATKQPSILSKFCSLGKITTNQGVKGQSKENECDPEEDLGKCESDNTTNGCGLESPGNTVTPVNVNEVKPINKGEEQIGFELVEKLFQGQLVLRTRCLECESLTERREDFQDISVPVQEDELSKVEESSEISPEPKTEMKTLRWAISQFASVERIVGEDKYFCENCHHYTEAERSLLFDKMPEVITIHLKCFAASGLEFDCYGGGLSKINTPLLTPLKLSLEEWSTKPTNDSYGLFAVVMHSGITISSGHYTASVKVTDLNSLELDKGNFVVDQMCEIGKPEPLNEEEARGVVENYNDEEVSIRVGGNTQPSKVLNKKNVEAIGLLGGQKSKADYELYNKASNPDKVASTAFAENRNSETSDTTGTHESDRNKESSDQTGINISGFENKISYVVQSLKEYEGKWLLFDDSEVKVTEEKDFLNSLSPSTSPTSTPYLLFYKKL
Summary of the method: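 Deubiquitinase activity followed as kinetic rhodamine fluorescence release from 150 nM Ub-Rho. 1 nM USP1/UAF1 with compound, after 15 min room-temperature preincubation, in HEPES pH 7.8 buffer containing TCEP, EDTA, BSA and Tween-20.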

[8] = target: DNA dC->dU-editing enzyme APOBEC-3G (Homo sapiens) (UniProt Q9HC16); assay: qHTS for inhibitors of Vif-A3G interactions: Validation (AID 588379); further: 0% is about no effect
Chain of DNA dC->dU-editing enzyme APOBEC-3G (Homo sapiens) (Q9HC16 whole entry, looked up): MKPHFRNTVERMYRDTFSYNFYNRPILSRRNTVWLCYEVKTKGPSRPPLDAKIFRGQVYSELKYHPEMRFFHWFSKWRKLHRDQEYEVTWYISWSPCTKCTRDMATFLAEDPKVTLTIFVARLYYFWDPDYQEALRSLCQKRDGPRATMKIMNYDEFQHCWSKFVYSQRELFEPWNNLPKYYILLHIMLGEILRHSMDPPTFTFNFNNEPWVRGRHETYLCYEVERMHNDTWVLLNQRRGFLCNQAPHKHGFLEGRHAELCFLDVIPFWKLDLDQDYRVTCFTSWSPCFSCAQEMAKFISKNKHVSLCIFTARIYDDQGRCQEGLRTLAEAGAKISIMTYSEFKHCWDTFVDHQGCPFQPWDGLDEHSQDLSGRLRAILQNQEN
Summary of the method: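 Yellow fluorescence (Ex 488, Em 500-530) of Vif-coexpressing HeLa A3G-eYFP cells, scanned by Acumen cytometer, reports blocked A3G degradation. Cells plated at 700/well overnight at 37 deg C before compound addition, then a further overnight compound incubation at 37 deg C.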

[9] = system: Zika virus NS2B-NS3 protease; assay: Primary screen GU AMC qHTS for Zika virus inhibitors (AID 1347154);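 further: 0% = no-inhibitor control and -100% = no-enzyme control; nearly all actives have a fitted effect of over 70% in size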
Summary of the method: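 Unlinked Zika NS2B hydrophilic domain–NS3 protease complex at 25 nM in 10 mM Tris-HCl pH 8.0, 0.01% Tween 20, with an AMC peptide substrate. Fluorescence change (340/450 nm) over 15 min at room temperature, normalized to controls, fitted to 4-parameter Hill.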

[10] = target: Glutathione peroxidase 1 (Homo sapiens) (UniProt P07203); assay: Primary qHTS Assay for Inhibitors of Recombinant Selenoprotein Glutathione Peroxidase 1 (GPX1) (AID 1845191); further: nearly all actives have a fitted effect of over 65% in size
Chain of Glutathione peroxidase 1 (Homo sapiens) (P07203 whole entry, looked up): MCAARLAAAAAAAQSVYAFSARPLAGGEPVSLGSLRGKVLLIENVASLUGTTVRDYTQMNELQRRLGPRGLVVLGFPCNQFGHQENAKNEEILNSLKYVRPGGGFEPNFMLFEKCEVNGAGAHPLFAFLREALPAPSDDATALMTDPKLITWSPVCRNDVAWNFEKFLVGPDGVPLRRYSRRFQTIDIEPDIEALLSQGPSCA
Summary of the method: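 GR-coupled readout: NADPH consumption tracked by fluorescence, ex 340/em 450 nm, at t=0 and after 15 min at RT. Final mix 10 nM GPX1, 1 mM GSH, 0.5 mM CHP, 0.5 mM NADPH, 100 nM GR, 0.01% BSA, following 30 min enzyme–compound preincubation.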

[11] = target: Glucocorticoid receptor (Homo sapiens) (UniProt P04150); assay: GR-EFC Redistribution (AID 451; calls by dose curve; further: potency means the concentration at half of the fitted maximal effect); conditions: CHO-K1 GR-EFC translocation, beta-gal luminescence, 2 h
Summary of the method: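 CHO-K1 cells expressing nuclear EA and GR-ED fragments of b-gal; compounds titrated up to 46 uM final, 2 h at 37 C. GR nuclear translocation read as complemented b-gal luminescence after 1 h RT detection.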

[12] = target: Cytochrome P450 2C9 (Homo sapiens) (UniProt P11712); assay: qHTS Assay for Inhibitors and Substrates of Cytochrome P450 2C9 (AID 883); further: on the % scale 0 is the no-effect control and ±100 the full control effect; nearly all actives have a fitted effect of over 60% in size
Chain of Cytochrome P450 2C9 (Homo sapiens) (P11712 whole entry, looked up): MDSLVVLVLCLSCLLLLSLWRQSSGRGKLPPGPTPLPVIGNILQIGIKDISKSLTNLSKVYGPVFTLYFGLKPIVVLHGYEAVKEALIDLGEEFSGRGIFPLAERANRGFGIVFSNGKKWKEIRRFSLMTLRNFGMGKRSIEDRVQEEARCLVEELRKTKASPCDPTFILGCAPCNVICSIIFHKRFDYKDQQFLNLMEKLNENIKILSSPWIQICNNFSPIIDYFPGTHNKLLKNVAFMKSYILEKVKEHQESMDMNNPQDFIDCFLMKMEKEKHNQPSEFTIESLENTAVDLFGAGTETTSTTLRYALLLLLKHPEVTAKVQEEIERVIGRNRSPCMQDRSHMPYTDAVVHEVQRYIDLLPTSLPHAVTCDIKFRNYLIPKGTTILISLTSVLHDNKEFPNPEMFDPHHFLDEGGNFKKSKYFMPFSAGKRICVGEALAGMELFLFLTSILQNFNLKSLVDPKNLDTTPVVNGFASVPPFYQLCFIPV
Summary of the method: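 Human CYP2C9 (10nM) with Luciferin-H at 100uM (its KM) in 25mM KPO4; compound preincubated 10 min at 37C, then NADPH regeneration for 60 min at 37C. Luciferin read by luminescence after detection reagent; normalized to 57uM sulphaphenazole as full inhibition.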

[13] = target: Cytochrome P450 2D6 (Homo sapiens) (UniProt P10635); assay: qHTS Assay for Inhibitors and Substrates of Cytochrome P450 2D6 (AID 891); further: potency means the concentration at half of the fitted maximal effect; nearly all actives have a fitted effect of over 60% in size
Summary of the method: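 Luminescent read-out of luciferin formed by 5 nM human CYP2D6 demethylating 30 uM Luciferin-ME EGE (Km level) over 60 min at room temperature after NADPH regeneration addition. Data normalized to full inhibition by 1.43 uM quinidine.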

[14] = target: Cytochrome P450 2C19 (Homo sapiens) (UniProt P33261); assay: qHTS Assay for Inhibitors and Substrates of Cytochrome P450 2C19 (AID 899); further: on the % scale 0 is the no-effect control and ±100 the full control effect; nearly all actives have a fitted effect of over 60% in size
Chain of Cytochrome P450 2C19 (Homo sapiens) (P33261 whole entry, looked up): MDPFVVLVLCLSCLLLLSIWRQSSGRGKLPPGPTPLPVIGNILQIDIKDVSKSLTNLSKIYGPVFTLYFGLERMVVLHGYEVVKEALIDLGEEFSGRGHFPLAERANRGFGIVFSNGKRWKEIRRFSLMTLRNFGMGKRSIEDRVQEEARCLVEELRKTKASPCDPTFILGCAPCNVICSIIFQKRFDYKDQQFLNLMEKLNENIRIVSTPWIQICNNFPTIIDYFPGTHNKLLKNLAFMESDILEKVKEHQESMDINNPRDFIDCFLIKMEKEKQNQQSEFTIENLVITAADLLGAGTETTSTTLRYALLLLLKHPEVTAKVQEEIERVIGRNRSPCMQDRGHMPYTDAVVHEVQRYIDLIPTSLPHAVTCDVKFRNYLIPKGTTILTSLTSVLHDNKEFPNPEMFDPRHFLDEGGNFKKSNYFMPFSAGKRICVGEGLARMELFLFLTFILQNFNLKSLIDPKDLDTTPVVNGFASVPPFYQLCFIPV
Summary of the method: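 5 nM human CYP2C19 with 10uM Luciferin-H EGE (at KM) in 50mM KPO4, compound preincubated 10 min at 37C, then NADPH regeneration for 60 min at 37C. Luciferin read by luminescence after detection reagent; normalized to 57uM ketoconazole as full inhibition.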

[15] = qHTS Assay for Lipid Storage Modulators (AID 1519; calls by dose curve); conditions: Drosophila S3 cells, BODIPY lipid droplet/cell ratio, laser cytometry, cells loaded with oleic acid; for activity change, negative = inhibition: at 57.5 µM (top of the series)
Summary of the method: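 Cells seeded at 5,000 per well were treated with compounds over a concentration series and loaded with oleic acid (400 uM, as added). Lipid droplet fluorescence (488 nm excitation, 500-530 nm channel) was read by laser-scanning cytometry and normalized to 20 uM Triacsin C.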

[16] = target: Cytochrome P450 1A2 (Homo sapiens) (UniProt P05177); assay: p450-cyp1a2 (AID 410; calls by dose curve; further: potency means the concentration at half of the fitted maximal effect)
Summary of the method: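 20nM CYP1A2, 100uM Luciferin-ME (=Km), 100mM KPO4; cpd 10 min RT; +NADPH regen, 60 min RT; stop/detect 20 min; luminescence. Normalized to furafylline 57 uM = full inhibition.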

[17] = target: Rap guanine nucleotide exchange factor 3 (Homo sapiens) (UniProt O95398); assay: Confirmatory qHTS for antagonist of cAMP-regulated guanine nucleotide exchange factor 3 (EPAC1) (AID 1645880);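 further: plate controls were DMSO only for no effect and full effect of the ATA control for full effect; nearly all actives have a fitted effect of over 55% in size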
Summary of the method: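 Released BODIPY-GDP fluoresces less than Rap1-bound BODIPY-GDP; the signal is followed at 480/540 nm at 5-min intervals over 30 min, after 5 min at room temperature. Reactions contain 100 nM EPAC1, 250 nM RAP1B-BODIPY-GDP and 50 uM GDP; results are normalized to ATA and DMSO.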

[18] = target: Rap guanine nucleotide exchange factor 3 (Homo sapiens) (UniProt O95398); assay: Confirmatory qHTS for agonist of cAMP-regulated guanine nucleotide exchange factor 3 (EPAC1) (AID 1645881);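 further: EPAC1 catalysed release of BODIPY-GDP from Rap1B seen as fluorescence loss; 100% = effect of cAMP agonist control; nearly all actives have a fitted effect of over 75% in size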
[19] = target: Rap guanine nucleotide exchange factor 4 (Homo sapiens) (UniProt Q8WZA2); assay: Confirmatory qHTS for agonist of cAMP-regulated guanine nucleotide exchange factor 4 (EPAC2) (AID 1645884);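 further: nucleotide exchange releases bodipy-GDP from Rap1 and this lowers its fluorescence; on the % scale 0 is the no-effect control and ±100 the full control effect; nearly all actives have a fitted effect of over 65% in size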
Chain of Rap guanine nucleotide exchange factor 4 (Homo sapiens) (Q8WZA2 whole entry, looked up): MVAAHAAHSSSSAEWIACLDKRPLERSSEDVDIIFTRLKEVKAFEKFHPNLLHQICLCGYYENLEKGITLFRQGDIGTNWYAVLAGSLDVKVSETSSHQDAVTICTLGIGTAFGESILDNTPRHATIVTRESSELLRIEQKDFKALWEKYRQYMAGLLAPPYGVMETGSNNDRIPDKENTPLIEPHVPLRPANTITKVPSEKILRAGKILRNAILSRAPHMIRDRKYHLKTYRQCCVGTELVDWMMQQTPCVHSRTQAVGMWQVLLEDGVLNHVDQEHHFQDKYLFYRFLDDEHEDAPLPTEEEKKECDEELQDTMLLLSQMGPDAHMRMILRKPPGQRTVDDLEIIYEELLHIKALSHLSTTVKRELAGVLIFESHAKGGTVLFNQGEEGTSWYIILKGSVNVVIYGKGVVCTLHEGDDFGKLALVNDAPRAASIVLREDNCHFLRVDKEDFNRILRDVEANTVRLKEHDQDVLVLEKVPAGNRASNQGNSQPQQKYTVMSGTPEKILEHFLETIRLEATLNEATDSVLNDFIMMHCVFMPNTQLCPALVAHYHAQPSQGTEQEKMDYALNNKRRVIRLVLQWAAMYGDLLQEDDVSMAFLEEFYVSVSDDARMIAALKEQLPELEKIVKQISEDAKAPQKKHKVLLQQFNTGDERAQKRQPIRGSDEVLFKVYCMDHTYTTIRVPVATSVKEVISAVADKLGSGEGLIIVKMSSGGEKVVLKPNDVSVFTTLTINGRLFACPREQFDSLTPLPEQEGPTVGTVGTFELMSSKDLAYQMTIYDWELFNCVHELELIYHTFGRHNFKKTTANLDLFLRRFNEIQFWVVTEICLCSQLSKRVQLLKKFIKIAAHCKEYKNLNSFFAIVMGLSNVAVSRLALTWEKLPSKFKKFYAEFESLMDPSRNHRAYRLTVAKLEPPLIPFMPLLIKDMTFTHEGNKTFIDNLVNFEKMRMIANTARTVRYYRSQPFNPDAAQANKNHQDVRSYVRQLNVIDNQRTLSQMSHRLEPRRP

[20] = target: Rap guanine nucleotide exchange factor 4 (Homo sapiens) (UniProt Q8WZA2); assay: Confirmatory qHTS for antagonist of cAMP-regulated guanine nucleotide exchange factor 4 (EPAC2) (AID 1645885); further: on the % scale 0 is the no-effect control and ±100 the full control effect; nearly all actives have a fitted effect of over 25% in size
[21] = measured here: cell count channel max response
[22] = measured here: lipid channel max response

CC(C)NC[C@@H](O)COc1cccc2[nH]ccc12
inactive: activity change, negative = inhibition ([1]; at 17.2 µM (top of the series)) 5.19% | activity change, negative = inhibition ([1]; at 38 µM (top of the series)) 17% and 4.44% | activity change, negative = inhibition ([2]; at 17.2 µM (top of the series)) 4% | activity change, negative = inhibition ([2]; at 38 µM (top of the series)) 1.65% and 1.97% | activity, negative = inhibition ([3]; at 17.2 µM (top of the series)) 19% | activity, negative = inhibition ([3]; at 38 µM (top of the series)) 12.1% and 12.9% | Potency [4] > 46 µM and > 20.6 µM | Potency [5] | Potency [6] | Potency [7] | Potency [8] | Potency [9]

CCCCCCCCCCCCCCCC(=O)N[C@H](CN1CCOCC1)[C@H](O)c1ccccc1
inactive: activity change, negative = inhibition [9] 6.98% [at 6.83 µM] | Potency [10]

CN(C)CCCSc1ccccc1NC(=O)/C=C\c1ccccc1
23.1%: max response [15, 22]
14.3%: max response [15, 21]
inactive: Potency [4] > 46 µM | Potency [11] > 46 µM | Potency [5] | Potency [12] | Potency [14] | activity change, negative = inhibition [15] 4.73% | Potency [7] | Potency [8] | Potency [9]
active: Potency [13] 0.316 µM

c1ccc2nc(C3=NCCN3)cnc2c1
inactive: Potency [4] > 46 µM | Potency [11] > 46 µM | Potency [5] | Potency [7] | Potency [8] | Potency [9]
active: Potency [16] 0.398 µM

NC(C(=O)O)c1cc(O)c(Cl)c(O)c1 (centres undefined)
inactive: Potency [9] | Potency [17] | outcome [18] | outcome [19] | Potency [20]

CCNCCCNCCCNCCCNCC
-26.1%: max response [15, 21]
-12.2%: max response [15, 22]
inactive: Potency [4] > 46 µM | Potency [11] > 46 µM | Potency [5] | Potency [6] | Potency [14] | activity change, negative = inhibition [15] -4.07% | Potency [7] | Potency [8] | Potency [9]
